# Assay results taken from article PMC7862700, “An all-to-all approach to the identification of sequence-specific readers for epigenetic DNA modifications on cytosine”.
# What was measured:
# Experiment in all cases: DAPPL (digital affinity profiling via proximity ligation, sequencing); 10 mM Tris-HCl pH 7.5, 50 mM NaCl, 1 mM DTT, 4% glycerol, room temperature, 30 min; GST-TFs on glutathione beads, 16-mer random dsDNA library, 0.1% formaldehyde crosslink after washing; high values mean tight binding
# FLI1 = target: T1, FLI1 (Homo sapiens, UniProt Q01543 1-452); settings: protein: recombinant; tags: N-terminal GST; dsDNA, one strand shown
# T1 sequence: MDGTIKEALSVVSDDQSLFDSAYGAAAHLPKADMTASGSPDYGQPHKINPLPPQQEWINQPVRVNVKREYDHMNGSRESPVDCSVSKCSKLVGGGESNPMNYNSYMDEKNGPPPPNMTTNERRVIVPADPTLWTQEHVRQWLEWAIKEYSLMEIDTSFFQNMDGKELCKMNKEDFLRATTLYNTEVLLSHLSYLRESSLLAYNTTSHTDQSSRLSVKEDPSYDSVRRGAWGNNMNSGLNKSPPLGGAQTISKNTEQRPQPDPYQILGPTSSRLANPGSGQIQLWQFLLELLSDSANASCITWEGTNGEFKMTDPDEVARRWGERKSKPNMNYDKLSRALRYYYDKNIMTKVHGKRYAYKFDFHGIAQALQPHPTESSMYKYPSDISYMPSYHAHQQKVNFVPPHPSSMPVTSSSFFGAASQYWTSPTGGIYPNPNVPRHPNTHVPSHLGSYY
# Method in brief: (§1)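 Beads coated with glutathione captured GST-fused human transcription factors that had been expressed in yeast, and the factors were then given DNA barcodes and pooled with a tag-only sample. The pools were incubated with 200 nmole of a random double-stranded 16-mer DNA library in Tris/NaCl/DTT/glycerol buffer for 30 min at room temperature, washed, crosslinked with 0.1% formaldehyde and proximity-ligated with BsaI/T4 ligase at 37 °C for 1 h. PCR amplification and Illumina NextSeq500 sequencing came last. Binding signal is each hexamer's read frequency for a factor divided by its frequency for the tag-only sample.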
# ELK1 = target: T2, ELK1 (Homo sapiens, UniProt P19419 1-428); settings: protein: recombinant; tags: N-terminal GST; dsDNA, one strand shown
# T2 sequence: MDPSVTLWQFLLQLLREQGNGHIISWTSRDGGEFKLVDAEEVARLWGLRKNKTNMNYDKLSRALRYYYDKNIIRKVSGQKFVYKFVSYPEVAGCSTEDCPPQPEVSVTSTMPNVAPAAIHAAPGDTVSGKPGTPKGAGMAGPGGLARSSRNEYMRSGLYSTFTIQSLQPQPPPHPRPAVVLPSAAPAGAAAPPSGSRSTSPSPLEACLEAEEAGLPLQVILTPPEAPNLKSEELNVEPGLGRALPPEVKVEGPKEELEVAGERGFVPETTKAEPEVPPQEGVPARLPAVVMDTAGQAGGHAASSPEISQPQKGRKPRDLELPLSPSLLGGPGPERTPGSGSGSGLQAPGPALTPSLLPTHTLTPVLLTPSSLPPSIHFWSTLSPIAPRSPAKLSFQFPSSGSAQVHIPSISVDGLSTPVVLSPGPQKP
# Method in brief: as §1
# GABPA = target: T3, GABPA (Homo sapiens, UniProt Q06546 1-454); settings: protein: recombinant; tags: N-terminal GST; dsDNA, one strand shown
# T3 sequence: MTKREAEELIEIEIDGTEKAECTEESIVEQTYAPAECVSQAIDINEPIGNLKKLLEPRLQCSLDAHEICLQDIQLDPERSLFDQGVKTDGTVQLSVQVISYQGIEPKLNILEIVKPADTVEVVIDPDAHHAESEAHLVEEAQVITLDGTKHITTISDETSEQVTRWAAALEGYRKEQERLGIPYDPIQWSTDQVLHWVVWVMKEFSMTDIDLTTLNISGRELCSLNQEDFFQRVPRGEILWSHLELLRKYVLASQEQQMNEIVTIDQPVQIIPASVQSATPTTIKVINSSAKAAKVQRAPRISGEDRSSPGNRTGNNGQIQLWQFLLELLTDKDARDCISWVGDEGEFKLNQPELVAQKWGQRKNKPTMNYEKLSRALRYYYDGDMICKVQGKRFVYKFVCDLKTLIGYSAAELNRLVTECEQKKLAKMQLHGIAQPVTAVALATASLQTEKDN
# Method in brief: as §1
# ERG = target: T4, ERG (Homo sapiens, UniProt P11308 1-479); settings: protein: recombinant; tags: N-terminal GST; dsDNA, one strand shown
# T4 sequence: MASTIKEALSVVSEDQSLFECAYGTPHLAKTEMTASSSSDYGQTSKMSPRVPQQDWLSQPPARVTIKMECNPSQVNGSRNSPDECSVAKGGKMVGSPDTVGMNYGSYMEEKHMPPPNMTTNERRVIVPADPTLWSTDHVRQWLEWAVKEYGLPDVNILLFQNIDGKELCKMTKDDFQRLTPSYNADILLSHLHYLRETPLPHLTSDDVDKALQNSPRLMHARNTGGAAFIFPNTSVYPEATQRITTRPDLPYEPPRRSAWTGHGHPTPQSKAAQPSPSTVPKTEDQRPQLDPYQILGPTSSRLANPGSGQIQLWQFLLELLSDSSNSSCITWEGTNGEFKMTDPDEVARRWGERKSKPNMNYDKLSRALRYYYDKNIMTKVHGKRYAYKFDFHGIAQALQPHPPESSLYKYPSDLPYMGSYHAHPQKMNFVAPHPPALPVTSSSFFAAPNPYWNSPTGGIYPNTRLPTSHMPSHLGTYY
# Method in brief: as §1
# ELF1 = ELF1 (Homo sapiens, UniProt P32519 1-619); settings: protein: recombinant; tags: N-terminal GST; dsDNA, one strand shown
# Method in brief: as §1
# EHF = target: T5, EHF (Homo sapiens, UniProt Q9NZC4 1-300); settings: protein: recombinant; tags: N-terminal GST; dsDNA, one strand shown
# T5 sequence: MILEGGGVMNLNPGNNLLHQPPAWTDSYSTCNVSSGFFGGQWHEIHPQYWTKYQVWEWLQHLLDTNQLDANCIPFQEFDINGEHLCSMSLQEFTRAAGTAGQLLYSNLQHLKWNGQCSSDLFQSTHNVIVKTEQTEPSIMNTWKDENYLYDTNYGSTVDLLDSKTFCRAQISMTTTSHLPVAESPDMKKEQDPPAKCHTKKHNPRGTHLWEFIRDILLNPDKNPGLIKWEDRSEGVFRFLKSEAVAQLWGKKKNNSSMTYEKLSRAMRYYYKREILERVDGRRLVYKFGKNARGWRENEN
# Method in brief: as §1
# SPI1 = SPI1 (Homo sapiens, UniProt P17947 1-270); settings: protein: recombinant; tags: N-terminal GST; dsDNA, one strand shown
# Method in brief: as §1
# SPIB = SPIB (Homo sapiens, UniProt Q01892 1-262); settings: protein: recombinant; tags: N-terminal GST; dsDNA, one strand shown
# Method in brief: as §1
# ELK3 = target: T6, ELK3 (Homo sapiens, UniProt P41970 1-407); settings: protein: recombinant; tags: N-terminal GST; dsDNA, one strand shown
# T6 sequence: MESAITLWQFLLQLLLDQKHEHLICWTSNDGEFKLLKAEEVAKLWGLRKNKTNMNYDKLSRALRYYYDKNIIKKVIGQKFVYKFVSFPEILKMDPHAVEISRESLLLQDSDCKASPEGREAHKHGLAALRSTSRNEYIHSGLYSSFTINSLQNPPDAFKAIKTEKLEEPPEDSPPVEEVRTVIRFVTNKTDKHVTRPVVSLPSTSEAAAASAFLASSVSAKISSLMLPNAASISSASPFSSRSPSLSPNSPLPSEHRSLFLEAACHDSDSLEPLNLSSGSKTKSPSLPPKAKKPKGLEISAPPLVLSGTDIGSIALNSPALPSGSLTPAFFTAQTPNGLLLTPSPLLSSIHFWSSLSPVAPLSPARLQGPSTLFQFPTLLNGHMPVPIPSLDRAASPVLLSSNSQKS
# Method in brief: as §1
# FEV = target: T7, FEV (Homo sapiens, UniProt Q99581 1-238); settings: protein: recombinant; tags: N-terminal GST; dsDNA, one strand shown
# T7 sequence: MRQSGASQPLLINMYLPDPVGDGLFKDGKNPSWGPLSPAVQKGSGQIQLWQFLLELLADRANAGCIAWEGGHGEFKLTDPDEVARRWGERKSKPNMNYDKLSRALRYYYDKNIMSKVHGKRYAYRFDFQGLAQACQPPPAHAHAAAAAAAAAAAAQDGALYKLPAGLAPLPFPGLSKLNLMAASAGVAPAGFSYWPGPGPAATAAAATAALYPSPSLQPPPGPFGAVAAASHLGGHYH
# Method in brief: as §1
# ETV5 = ETV5 (Homo sapiens, UniProt P41161 1-510); settings: protein: recombinant; tags: N-terminal GST; dsDNA, one strand shown
# Method in brief: as §1
# HSF1 = HSF1 (Homo sapiens, UniProt Q00613 1-529); settings: protein: recombinant; tags: N-terminal GST; chain copies: 3; dsDNA, one strand shown
# Method in brief: as §1
# SPIC = target: T8, SPIC (Homo sapiens, UniProt Q8N5J4 1-248); settings: protein: recombinant; tags: N-terminal GST; dsDNA, one strand shown
# T8 sequence: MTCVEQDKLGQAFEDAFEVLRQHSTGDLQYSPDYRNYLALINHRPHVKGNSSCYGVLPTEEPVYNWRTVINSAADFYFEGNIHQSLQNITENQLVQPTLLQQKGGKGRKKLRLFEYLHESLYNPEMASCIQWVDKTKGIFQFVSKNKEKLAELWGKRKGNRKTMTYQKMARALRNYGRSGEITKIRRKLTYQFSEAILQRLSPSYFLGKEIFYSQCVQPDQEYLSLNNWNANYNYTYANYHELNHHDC
# Method in brief: as §1
# ELF4 = ELF4 (Homo sapiens, UniProt Q99607 1-663); settings: protein: recombinant; tags: N-terminal GST; dsDNA, one strand shown
# Method in brief: as §1
# ELK4 = target: T9, ELK4 (Homo sapiens, UniProt P28324-2 1-405); settings: protein: recombinant; tags: N-terminal GST; dsDNA, one strand shown
# T9 sequence: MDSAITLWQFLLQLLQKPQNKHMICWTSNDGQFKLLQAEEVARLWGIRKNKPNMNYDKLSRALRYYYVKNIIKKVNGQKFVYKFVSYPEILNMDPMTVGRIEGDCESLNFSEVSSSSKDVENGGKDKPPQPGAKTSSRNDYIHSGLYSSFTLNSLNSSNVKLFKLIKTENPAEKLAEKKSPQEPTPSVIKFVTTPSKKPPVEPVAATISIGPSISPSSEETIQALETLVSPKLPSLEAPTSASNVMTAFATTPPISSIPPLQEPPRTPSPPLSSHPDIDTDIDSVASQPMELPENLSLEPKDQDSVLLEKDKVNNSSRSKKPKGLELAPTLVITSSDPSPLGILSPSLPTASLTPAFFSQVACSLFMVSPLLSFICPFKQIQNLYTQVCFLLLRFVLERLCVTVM
# Method in brief: as §1
# ETV2 = target: T10, ETV2 (Homo sapiens, UniProt O00321 1-342); settings: protein: recombinant; tags: N-terminal GST; dsDNA, one strand shown
# T10 sequence: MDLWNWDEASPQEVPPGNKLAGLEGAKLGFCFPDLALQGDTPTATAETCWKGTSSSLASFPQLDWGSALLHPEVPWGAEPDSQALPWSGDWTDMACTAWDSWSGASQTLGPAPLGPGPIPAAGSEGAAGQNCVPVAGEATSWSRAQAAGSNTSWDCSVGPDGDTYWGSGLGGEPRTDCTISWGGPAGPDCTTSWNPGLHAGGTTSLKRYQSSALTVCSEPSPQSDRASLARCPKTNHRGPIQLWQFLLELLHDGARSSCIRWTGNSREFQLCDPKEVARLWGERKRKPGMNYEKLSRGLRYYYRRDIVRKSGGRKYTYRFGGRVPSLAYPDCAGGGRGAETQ
# Method in brief: as §1
# ELF3 = target: T11, ELF3 (Homo sapiens, UniProt P78545 1-371); settings: protein: recombinant; tags: N-terminal GST; dsDNA, one strand shown
# T11 sequence: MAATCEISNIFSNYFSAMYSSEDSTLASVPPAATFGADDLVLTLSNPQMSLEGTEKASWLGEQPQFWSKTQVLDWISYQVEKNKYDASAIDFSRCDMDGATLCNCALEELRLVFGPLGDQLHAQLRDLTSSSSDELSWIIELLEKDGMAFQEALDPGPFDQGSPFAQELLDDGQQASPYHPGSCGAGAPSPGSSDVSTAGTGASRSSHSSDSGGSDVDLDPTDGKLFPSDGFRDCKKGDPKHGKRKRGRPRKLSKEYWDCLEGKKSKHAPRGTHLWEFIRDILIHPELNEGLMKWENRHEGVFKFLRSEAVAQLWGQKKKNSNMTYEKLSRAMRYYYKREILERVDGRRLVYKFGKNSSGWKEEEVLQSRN
# Method in brief: as §1
# CRX = CRX (Homo sapiens, UniProt O43186 1-299); settings: protein: recombinant; tags: N-terminal GST; dsDNA, one strand shown
# Method in brief: as §1
# ETV1 = ETV1 (Homo sapiens, UniProt P50549 1-477); settings: protein: recombinant; tags: N-terminal GST; dsDNA, one strand shown
# Method in brief: as §1
# Sequence of SPIB (Q01892 whole entry): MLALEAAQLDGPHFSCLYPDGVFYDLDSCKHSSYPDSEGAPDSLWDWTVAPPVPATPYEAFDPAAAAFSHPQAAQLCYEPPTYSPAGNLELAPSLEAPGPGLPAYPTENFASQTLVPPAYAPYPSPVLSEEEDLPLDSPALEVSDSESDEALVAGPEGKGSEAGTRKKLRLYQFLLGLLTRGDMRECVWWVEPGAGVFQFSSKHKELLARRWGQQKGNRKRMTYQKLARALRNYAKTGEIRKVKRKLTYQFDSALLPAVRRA
# Sequence of ELF1 (P32519 whole entry): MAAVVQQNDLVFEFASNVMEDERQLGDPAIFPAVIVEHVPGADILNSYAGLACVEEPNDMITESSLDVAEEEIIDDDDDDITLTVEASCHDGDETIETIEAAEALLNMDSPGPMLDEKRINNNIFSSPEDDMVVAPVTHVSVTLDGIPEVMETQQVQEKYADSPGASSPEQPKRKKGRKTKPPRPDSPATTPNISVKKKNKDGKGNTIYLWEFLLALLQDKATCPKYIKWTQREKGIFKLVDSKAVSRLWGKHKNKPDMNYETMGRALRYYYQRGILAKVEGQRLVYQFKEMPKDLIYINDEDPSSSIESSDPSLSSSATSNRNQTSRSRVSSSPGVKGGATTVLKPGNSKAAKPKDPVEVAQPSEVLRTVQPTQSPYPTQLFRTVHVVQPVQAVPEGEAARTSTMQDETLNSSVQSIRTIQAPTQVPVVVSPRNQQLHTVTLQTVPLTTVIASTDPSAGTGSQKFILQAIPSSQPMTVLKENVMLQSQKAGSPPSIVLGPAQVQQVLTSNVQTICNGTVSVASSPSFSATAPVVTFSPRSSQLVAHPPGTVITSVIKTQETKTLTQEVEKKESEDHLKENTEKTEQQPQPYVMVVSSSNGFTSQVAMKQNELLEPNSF
# Sequence of ETV1 (P50549 whole entry): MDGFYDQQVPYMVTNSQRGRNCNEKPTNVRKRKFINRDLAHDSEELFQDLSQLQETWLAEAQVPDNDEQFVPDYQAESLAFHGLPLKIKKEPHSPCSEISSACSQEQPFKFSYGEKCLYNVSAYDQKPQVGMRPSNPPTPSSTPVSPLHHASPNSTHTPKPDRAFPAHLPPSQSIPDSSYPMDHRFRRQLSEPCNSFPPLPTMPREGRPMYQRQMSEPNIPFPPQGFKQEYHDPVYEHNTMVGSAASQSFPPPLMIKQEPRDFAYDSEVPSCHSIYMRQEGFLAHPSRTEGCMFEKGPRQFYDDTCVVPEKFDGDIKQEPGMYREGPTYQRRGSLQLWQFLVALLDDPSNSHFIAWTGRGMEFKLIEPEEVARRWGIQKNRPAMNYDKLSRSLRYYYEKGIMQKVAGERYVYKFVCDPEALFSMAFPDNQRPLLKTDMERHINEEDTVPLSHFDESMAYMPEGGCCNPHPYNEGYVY
# Sequence of ELF4 (Q99607 whole entry): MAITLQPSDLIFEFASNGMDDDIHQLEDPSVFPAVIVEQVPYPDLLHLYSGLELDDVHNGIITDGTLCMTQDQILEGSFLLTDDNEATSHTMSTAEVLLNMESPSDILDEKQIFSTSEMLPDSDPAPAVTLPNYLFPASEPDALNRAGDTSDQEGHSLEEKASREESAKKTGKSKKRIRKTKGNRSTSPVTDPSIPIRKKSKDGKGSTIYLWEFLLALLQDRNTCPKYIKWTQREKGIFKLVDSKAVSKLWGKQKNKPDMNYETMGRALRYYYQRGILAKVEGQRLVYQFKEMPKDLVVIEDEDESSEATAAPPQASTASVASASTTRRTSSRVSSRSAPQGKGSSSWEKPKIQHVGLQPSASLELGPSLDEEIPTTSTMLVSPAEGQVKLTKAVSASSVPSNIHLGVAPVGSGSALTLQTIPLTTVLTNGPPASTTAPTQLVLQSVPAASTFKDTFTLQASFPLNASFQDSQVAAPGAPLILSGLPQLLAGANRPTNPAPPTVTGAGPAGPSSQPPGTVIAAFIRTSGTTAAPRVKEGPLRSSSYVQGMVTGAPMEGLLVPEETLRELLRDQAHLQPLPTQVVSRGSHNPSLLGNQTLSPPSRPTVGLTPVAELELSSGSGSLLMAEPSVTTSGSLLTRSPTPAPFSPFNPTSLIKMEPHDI
# Sequence of HSF1 (Q00613 whole entry): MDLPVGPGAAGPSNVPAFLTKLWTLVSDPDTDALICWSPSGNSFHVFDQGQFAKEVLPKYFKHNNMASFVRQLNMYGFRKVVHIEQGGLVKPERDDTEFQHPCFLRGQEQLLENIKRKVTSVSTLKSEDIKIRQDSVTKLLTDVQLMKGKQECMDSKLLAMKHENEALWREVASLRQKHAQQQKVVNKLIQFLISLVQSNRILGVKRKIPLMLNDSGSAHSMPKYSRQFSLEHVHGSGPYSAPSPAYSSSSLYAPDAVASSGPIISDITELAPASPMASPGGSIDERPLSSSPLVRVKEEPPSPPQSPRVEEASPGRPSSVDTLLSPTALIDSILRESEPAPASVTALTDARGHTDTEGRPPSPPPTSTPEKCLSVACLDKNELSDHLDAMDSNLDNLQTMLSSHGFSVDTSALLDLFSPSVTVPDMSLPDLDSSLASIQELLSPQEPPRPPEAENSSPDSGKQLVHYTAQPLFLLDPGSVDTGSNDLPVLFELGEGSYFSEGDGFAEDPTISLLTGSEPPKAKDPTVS
# Sequence of CRX (O43186 whole entry): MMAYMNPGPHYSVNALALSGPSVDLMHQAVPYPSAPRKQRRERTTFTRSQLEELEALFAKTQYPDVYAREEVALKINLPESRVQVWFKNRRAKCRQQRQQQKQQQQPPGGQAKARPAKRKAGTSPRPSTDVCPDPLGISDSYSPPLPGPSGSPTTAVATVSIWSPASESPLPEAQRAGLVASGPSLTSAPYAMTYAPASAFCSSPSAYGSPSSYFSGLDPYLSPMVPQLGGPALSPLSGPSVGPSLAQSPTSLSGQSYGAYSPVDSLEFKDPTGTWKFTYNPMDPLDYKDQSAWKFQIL
# Sequence of ETV5 (P41161 whole entry): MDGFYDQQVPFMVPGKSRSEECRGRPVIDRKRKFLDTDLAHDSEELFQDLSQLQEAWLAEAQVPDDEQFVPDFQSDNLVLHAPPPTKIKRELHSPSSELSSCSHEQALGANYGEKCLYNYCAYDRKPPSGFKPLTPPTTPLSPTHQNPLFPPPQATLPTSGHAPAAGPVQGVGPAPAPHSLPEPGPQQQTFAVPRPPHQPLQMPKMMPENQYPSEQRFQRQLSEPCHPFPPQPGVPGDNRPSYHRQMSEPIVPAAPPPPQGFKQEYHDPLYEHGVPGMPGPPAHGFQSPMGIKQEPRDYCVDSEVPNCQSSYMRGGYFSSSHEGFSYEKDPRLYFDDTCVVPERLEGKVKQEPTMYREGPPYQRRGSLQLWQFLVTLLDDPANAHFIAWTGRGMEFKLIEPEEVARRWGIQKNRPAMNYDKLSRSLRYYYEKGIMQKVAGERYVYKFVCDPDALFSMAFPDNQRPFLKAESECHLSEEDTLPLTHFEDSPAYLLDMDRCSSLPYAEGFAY
sequence,measurement,setting,value
AGCTTA,binding signal,FLI1,"1.06 fold enrichment (6-mer frequency, TF over GST control)"
same,binding signal,ELK1,"1.12 fold enrichment (6-mer frequency, TF over GST control)"
same,binding signal,GABPA,"1.12 fold enrichment (6-mer frequency, TF over GST control)"
same,binding signal,ERG,"1.13 fold enrichment (6-mer frequency, TF over GST control)"
same,binding signal,ELF1,"1.11 fold enrichment (6-mer frequency, TF over GST control)"
same,binding signal,EHF,"1.1 fold enrichment (6-mer frequency, TF over GST control)"
same,binding signal,SPI1,"1.14 fold enrichment (6-mer frequency, TF over GST control)"
same,binding signal,SPIB,"1.21 fold enrichment (6-mer frequency, TF over GST control)"
same,binding signal,ELK3,"1.11 fold enrichment (6-mer frequency, TF over GST control)"
same,binding signal,FEV,"1.06 fold enrichment (6-mer frequency, TF over GST control)"
same,binding signal,ETV5,"1.07 fold enrichment (6-mer frequency, TF over GST control)"
same,binding signal,HSF1,"1.94 fold enrichment (6-mer frequency, TF over GST control)"
same,binding signal,SPIC,"1.12 fold enrichment (6-mer frequency, TF over GST control)"
same,binding signal,ELF4,"1.11 fold enrichment (6-mer frequency, TF over GST control)"
same,binding signal,ELK4,"1.08 fold enrichment (6-mer frequency, TF over GST control)"
same,binding signal,ETV2,"1.14 fold enrichment (6-mer frequency, TF over GST control)"
same,binding signal,ELF3,"1.23 fold enrichment (6-mer frequency, TF over GST control)"
same,binding signal,CRX,"3.13 fold enrichment (6-mer frequency, TF over GST control)"
same,binding signal,ETV1,"1.23 fold enrichment (6-mer frequency, TF over GST control)"
